The full ranking holds about 33,000 sequences; the median of “E-score (-0.5 to 0.5)” is about -0.017, and the highest 2% start at about 0.3. Many of the other results were omitted from the sample, so the highest values are more common in it than they were.
The sequences below were run against T1, Sut1 (UniProt P53032) (assay: PBM E-score (8-mer binding enrichment) (E-score (-0.5 to 0.5)); higher = stronger / more preferred TF binding). Settings: protein concentration: 200 nM; construct: GST-full length.
T1 sequence: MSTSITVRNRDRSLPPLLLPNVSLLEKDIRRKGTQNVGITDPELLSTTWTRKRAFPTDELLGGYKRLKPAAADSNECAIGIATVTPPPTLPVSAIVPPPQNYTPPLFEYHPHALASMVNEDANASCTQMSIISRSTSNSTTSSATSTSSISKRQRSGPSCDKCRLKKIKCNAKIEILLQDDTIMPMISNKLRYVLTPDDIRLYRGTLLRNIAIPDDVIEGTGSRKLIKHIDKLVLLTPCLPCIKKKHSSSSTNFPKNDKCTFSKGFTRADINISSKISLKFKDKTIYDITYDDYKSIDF
How it was run: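 Yeast transcription factors carrying a GST tag, as full-length proteins or DNA-binding domains, were produced by PURExpress in vitro transcription/translation. About 100-200 nM protein was applied to universal all-10-mer Agilent arrays, double-stranded by primer extension on fresh or once-stripped slides. Bound protein was detected with fluorescent anti-GST, and scans were normalised with masliner. The Universal PBM Analysis Suite gave each ungapped eight-base word, pooled with its reverse complement, an E-score, a modified Wilcoxon-Mann-Whitney statistic.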

Sequence	PBM E-score
AATCGGAT	0.183
AACAAATA	0.201
ATTTCGAA	0.313
AACCCCCG	-0.193
AACACTAT	0.266
CCAACGGA	0.207
ATTTAATA	0.265
AGACTCAA	-0.0327
TCGATCAA	-0.00575
AACACTCC	0.256
CCGACTCC	0.321
AGCATATA	0.102
AGTGTATG	0.14
AACTATAA	0.204
AGTAATAG	0.063
ATTTTCGG	0.345
ACCAGCTG	-0.203
CTCTATAA	0.186
CTCATAGC	-0.0832
GCAGTAAC	-0.144
AATCTGGT	0.047
CAGATACC	-0.149
AGATATTA	0.211
GGAGTTAC	0.367
CAGACTGC	-0.135

Sequence	PBM E-score
AGTAGAGG	-0.308
ACTTTGCG	0.0957
CATCTGAG	-0.143
ATCTCCAG	-0.0734
AAATTACT	0.234
CACACCGG	0.0539
CATAGGGG	-0.348
TGACTTAA	0.153
CAGCTCCA	-0.0491
CGAAAAGC	-0.0121
GCGAACGA	0.0664
GGAGTTTA	0.396
AAAAATAA	0.326
AGAGTCCA	-0.0986
ACTCGAGT	0.0517
TAATCGAA	0.0525
ATGTGATC	0.144
ACCTCTCG	-0.047
AAGTTACC	0.158
CTAATAAC	0.14
AAGGCTGG	-0.146
GATCCGGC	0.0532
AATGGATC	0.0349
CTCGGATA	0.126
GGACATCA	0.3

Sequence	PBM E-score
CAGTTGGC	-0.162
CGACGGAA	0.116
GAGCTGAA	0.01
CATTGATA	0.139
AATCCGGG	0.103
ACGGAGCA	0.207
CGGTGAGA	0.0413
AATATTAG	0.192
AGCCCCAA	-0.358
TATACTGA	0.292
CTAATTTA	0.175
CGTCCGCC	-0.124
ACATATAC	0.088
AACCGGTC	0.0286
CTAGTTGC	-0.0129
ATTCCGCC	0.214
AACTCGGA	0.341
CCCAAGGC	-0.0767
CCAACTCG	-0.141
GCGCTAAC	-0.0641
GGGTCCGA	0.295
CCGGAGCG	0.234
CTAACTAG	0.302
AATCCGAC	0.0553
ATACGGAC	0.374

Sequence	PBM E-score
GCCCCGGA	0.29
AATCGGTG	0.0417
TAGCTATA	-0.0172
GTCCGGAC	0.469
GCTTCGGA	0.324
AGAGTCCT	-0.114
CGAGAATC	0.0357
GAAACTAA	0.00617
AGCATACA	0.187
GCTCCGAA	0.439
CTTCGCTA	-0.0699
CTCTGTGA	-0.105
AGTTATAA	0.155
ACACTTGA	-0.00965
TGTAATAA	0.315
GAACCGTA	-0.234
ACCAGAGT	-0.256
GTATACAA	0.179
GAGGCTAC	-0.349
AGTATAAC	0.185
AAGATAGG	0.013
TAAACGTA	0.131
AAATATAA	0.273
CATGTGAC	-0.0811
GCTCGGAA	0.165

Sequence	PBM E-score
AAGCTCCC	-0.156
GCCCAAAA	-0.0622
GAGTGATA	0.13
CGTAAGAC	-0.071
CAAAGTAC	0.0285
ATATAGGA	0.0279
CCCGAAGA	-0.0672
CTATATAC	0.287
CCGAGTTC	0.0827
ACTATATA	0.308
CACGGAGG	0.0312
AAAAAAAC	0.159
ACCGGATA	0.0607
GAAAGGGC	0.00203
AGCCGGAG	0.371
AGGACTAG	-0.0577
AGGAATAC	-3e-05
GAATTTTA	0.251
GAACGGAA	0.166
CATAATTA	0.317
ATCCGCAG	0.0529
CAAACGGA	0.302
AATTTCGG	0.242
CTAGCGGA	0.0881
CGGACTCA	0.429

Sequence	PBM E-score
TTCCGGAA	0.395
CACTAAGG	-0.146
CGACTCCA	-0.132
ATTTATTA	0.269
CAGCTATC	-0.207
TATTCGGA	0.352
GGGACTAC	-0.162
AGGTCCGG	0.461
CAATGCTC	-0.0941
CCGATAAC	0.18
AATCTCTG	-0.129
AGGTCGAG	-0.257
CGATCTCA	-0.0333
ATCTGCAC	-0.145
AATAGAGC	0.0828
TATAACAA	0.319
CTAACTCC	0.221
ACGGAGAT	0.435
TACACTCA	0.0601
CTCCGGCA	0.423
GAAGCTCC	0.35
ATTGAATA	0.315
GAGGATCA	-0.09
GACCGAAC	0.0271
GTATACTA	-0.155

Sequence	PBM E-score
TCGACAAA	0.213
ACAGACAA	0.294
CATCGGAC	0.37
AATCGGAA	0.38
CAGCCTAC	-0.0545
GTACCGCA	0.102
AGCGCCCT	-0.128
AATTTCTA	0.285
CTGCCCAG	-0.222
AGGAGAGA	-0.0542
CTCCGTGC	0.321
AGCTGGCA	-0.241
ATTAAATG	0.243
ACACAACA	0.128
AGATCGGA	0.348
CACAAATA	0.13
AAGATTCA	0.137
CAGACTCC	0.0916
ATTTTCGA	0.0872
AACAATAT	0.331
CTCCCGAA	-0.0868
CATACGGA	0.303
AATCCGAT	0.195

Reference: the supplement of paper PMC3334620
